These compounds were tested on CIT. Details: concentration: 1 μM, replicates: in singlicate; n = 1.
In the case of `CCCC(=O)Nc1n[nH]c2ncc(-c3cccc4ccccc34)cc12` [SB-642057], the “%Inh” value is reported as 1%. For `Nc1nc(N)c2nc(-c3ccccc3)[nH]c2n1` [SKF-12778], the “%Inh” value was 17%. For `Cl.c1ccc(Cn2cnc3cc(Nc4ncnc5ccccc45)ccc32)cc1` [GW272142], the “%Inh” value was 0%. For `COc1cccc(-n2cnc3c(N)ncnc32)c1` [SKF-97416], the “%Inh” value was 8%. In the case of `COC(=O)c1c(-c2ccccc2)c2cc(Br)ccc2c(=O)n1Cc1ccc(S(C)(=O)=O)cc1`, the “%Inh” value is reported as 23%. `COc1cccc(C2=C(Nc3cccc(C(=O)O)c3)C(=O)NC2=O)c1` [SB-390770] was tested, and the “%Inh” value was 39%. In the case of `O=C1NC(=O)C(c2ccccc2)=C1Nc1cccc(O)c1` [SB-390534], the “%Inh” value is reported as 0%. `O=c1cc(N2CCOCC2)nc2n(Cc3ccc(F)c(Cl)c3)ccn12` [GSK2297099] was tested, and the “%Inh” value was 4%. For `Cc1nnc(-c2ccc3ncn(-c4ccc(S(C)=O)cc4)c3c2)o1` (centres unmarked), the “%Inh” value was 35%. In the case of `CCc1nc(-c2cccc(C)c2)c(-c2ccncc2)s1`, the “%Inh” value is reported as 72%. In the case of `CCn1c(-c2ccoc2)nc2cnccc21` [SB-733887], the “%Inh” value is reported as 19%. For `COc1cc2ncn(-c3cc(OCc4ccc(S(C)(=O)=O)cc4)c(C(N)=O)s3)c2cc1OC` [GW869979], the “%Inh” value was 29%. With `COc1ccc(-c2coc3ccc(-c4nnc(SCc5cccc(C#N)c5)o4)cc23)cc1` the “%Inh” value was 5%. For `Fc1cccc(CSc2nnc(-c3ccc4c(c3)CCO4)o2)c1`, the “%Inh” value was 0%. With `Cc1ccc(Oc2ccc(Nc3ncnc4cc[nH]c34)cc2C)cn1` the “%Inh” value was 57%. With `COc1ccc(-n2cnc3c(N)ncnc32)cc1` [SKF-97236] the “%Inh” value was 19%. In the case of `COc1cc(Nc2nccc(N3CCC(NC(=O)C(C)c4ccc(Cl)cc4)C3)n2)cc(OC)c1OC` (centres unmarked) [GSK1379757], the “%Inh” value is reported as 9%. `Cc1nn2c(=O)cc(N3CCOCC3)nc2n1Cc1cccc(Cl)c1Cl` [GSK2342769] was tested, and the “%Inh” value was 10%. In the case of `COc1ccc(-c2cc3c(C)nc(N)nc3n([C@H]3CC[C@H](O)CC3)c2=O)cn1`, the “%Inh” value is reported as 0%. For `COc1cc2ncn(-c3cc(OCc4ccncc4)c(C(N)=O)s3)c2cc1OC` [GSK336313], the “%Inh” value was 10%. With `COc1cc(Nc2nccc(N3CCC(NC(=O)C4COc5ccccc5O4)C3)n2)cc(OC)c1OC` (centres unmarked) [GSK1379761] the “%Inh” value was 33%. With `Nc1ncnc2c1ncn2-c1cccc(F)c1` [SKF-97560] the “%Inh” value was 6%. For `CCC(=O)c1c(-c2ccccc2)c2cc(Cl)ccc2c(=O)n1Cc1cc(C(=O)NC2CC2)n(C)n1`, the “%Inh” value was 7%. With `Nc1n[nH]c2ncc(-c3ccccc3)cc12` [SB-517081] the “%Inh” value was 29%. For `Cc1nc(N(C)[C@H]2CN(C(=O)CC#N)CC[C@H]2C)c2cc[nH]c2n1`, the “%Inh” value was 0%. With `CC(C)(C)c1ccc(C(=O)Nc2cn3cc(-c4ccccc4)ccc3n2)cc1` the “%Inh” value was 2%. With `FC(F)(F)c1ccc(-c2ncn(CCCN3CCOCC3)c2-c2ccncc2)cc1` [SB-217780] the “%Inh” value was 0%. In the case of `O=C(Nc1n[nH]c2nc(-c3ccccc3)c(Cl)cc12)C1CC1` [SB-734909], the “%Inh” value is reported as 0%. With `COc1ccc(-c2cc3c(C)nc(N)nc3n([C@H]3CC[C@H](OCCO)CC3)c2=O)cn1` the “%Inh” value was 0%. `Cc1ccc(-c2ccc3c(ccc4sc5c(c43)NC[C@@H](C)N=C5N(C)C)n2)cn1` was tested, and the “%Inh” value was 0%. With `Nc1n[nH]c2nnc(-c3ccccc3)c(-c3ccccc3)c12` [GW554060] the “%Inh” value was 26%. In the case of `CCC(=O)c1c(-c2ccccc2)c2cc(Cl)ccc2c(=O)n1Cc1ccc(C(=O)O)cc1`, the “%Inh” value is reported as 0%. For `CCS(=O)(=O)c1ccc(OC)c(Nc2ncc(-c3ccc(F)cc3)o2)c1.Cl` [GW591947], the “%Inh” value was 21%. `CCS(=O)c1ccc(-c2coc3ccc(-c4nnc(C)o4)cc23)cc1` (centres unmarked) was tested, and the “%Inh” value was 2%. `O=C(NCc1cccs1)c1cc(C(=O)c2c(Cl)cccc2Cl)c[nH]1` [GW823670] was tested, and the “%Inh” value was 16%. With `COc1cccc(C2=C(N(C)c3ccccc3)C(=O)NC2=O)c1` [SB-334865] the “%Inh” value was 6%. `OCCCNc1nccc(-c2c(-c3cccc(C(F)(F)F)c3)nn3cc(C(F)(F)F)ccc23)n1` [GW630813] was tested, and the “%Inh” value was 0%.

The compounds below were run on CLK1. Details: concentration: 1 μM, replicates: in singlicate; n = 1.
For `CCCC(=O)Nc1n[nH]c2ncc(-c3cccc4ccccc34)cc12` [SB-642057], the “%Inh” value was 30%. For `Nc1nc(N)c2nc(-c3ccccc3)[nH]c2n1` [SKF-12778], the “%Inh” value was 36%. `Cl.c1ccc(Cn2cnc3cc(Nc4ncnc5ccccc45)ccc32)cc1` [GW272142] was tested, and the “%Inh” value was 27%. In the case of `COc1cccc(-n2cnc3c(N)ncnc32)c1` [SKF-97416], the “%Inh” value is reported as 6%. `COC(=O)c1c(-c2ccccc2)c2cc(Br)ccc2c(=O)n1Cc1ccc(S(C)(=O)=O)cc1` was tested, and the “%Inh” value was 0%. With `COc1cccc(C2=C(Nc3cccc(C(=O)O)c3)C(=O)NC2=O)c1` [SB-390770] the “%Inh” value was 9%. In the case of `O=C1NC(=O)C(c2ccccc2)=C1Nc1cccc(O)c1` [SB-390534], the “%Inh” value is reported as 40%. In the case of `O=c1cc(N2CCOCC2)nc2n(Cc3ccc(F)c(Cl)c3)ccn12` [GSK2297099], the “%Inh” value is reported as 63%. With `Cc1nnc(-c2ccc3ncn(-c4ccc(S(C)=O)cc4)c3c2)o1` (centres unmarked) the “%Inh” value was 46%. In the case of `CCc1nc(-c2cccc(C)c2)c(-c2ccncc2)s1`, the “%Inh” value is reported as 13%. In the case of `CCn1c(-c2ccoc2)nc2cnccc21` [SB-733887], the “%Inh” value is reported as 26%. For `COc1cc2ncn(-c3cc(OCc4ccc(S(C)(=O)=O)cc4)c(C(N)=O)s3)c2cc1OC` [GW869979], the “%Inh” value was 17%. In the case of `COc1ccc(-c2coc3ccc(-c4nnc(SCc5cccc(C#N)c5)o4)cc23)cc1`, the “%Inh” value is reported as 47%. `Fc1cccc(CSc2nnc(-c3ccc4c(c3)CCO4)o2)c1` was tested, and the “%Inh” value was 73%. With `Cc1ccc(Oc2ccc(Nc3ncnc4cc[nH]c34)cc2C)cn1` the “%Inh” value was 0%. In the case of `COc1ccc(-n2cnc3c(N)ncnc32)cc1` [SKF-97236], the “%Inh” value is reported as 48%. `COc1cc(Nc2nccc(N3CCC(NC(=O)C(C)c4ccc(Cl)cc4)C3)n2)cc(OC)c1OC` (centres unmarked) [GSK1379757] was tested, and the “%Inh” value was 22%. With `Cc1nn2c(=O)cc(N3CCOCC3)nc2n1Cc1cccc(Cl)c1Cl` [GSK2342769] the “%Inh” value was 20%. For `COc1ccc(-c2cc3c(C)nc(N)nc3n([C@H]3CC[C@H](O)CC3)c2=O)cn1`, the “%Inh” value was 0%. `COc1cc2ncn(-c3cc(OCc4ccncc4)c(C(N)=O)s3)c2cc1OC` [GSK336313] was tested, and the “%Inh” value was 42%. For `COc1cc(Nc2nccc(N3CCC(NC(=O)C4COc5ccccc5O4)C3)n2)cc(OC)c1OC` (centres unmarked) [GSK1379761], the “%Inh” value was 3%. With `Nc1ncnc2c1ncn2-c1cccc(F)c1` [SKF-97560] the “%Inh” value was 22%. With `CCC(=O)c1c(-c2ccccc2)c2cc(Cl)ccc2c(=O)n1Cc1cc(C(=O)NC2CC2)n(C)n1` the “%Inh” value was 0%. With `Nc1n[nH]c2ncc(-c3ccccc3)cc12` [SB-517081] the “%Inh” value was 21%. With `Cc1nc(N(C)[C@H]2CN(C(=O)CC#N)CC[C@H]2C)c2cc[nH]c2n1` the “%Inh” value was 13%. `CC(C)(C)c1ccc(C(=O)Nc2cn3cc(-c4ccccc4)ccc3n2)cc1` was tested, and the “%Inh” value was 33%. In the case of `FC(F)(F)c1ccc(-c2ncn(CCCN3CCOCC3)c2-c2ccncc2)cc1` [SB-217780], the “%Inh” value is reported as 12%. With `O=C(Nc1n[nH]c2nc(-c3ccccc3)c(Cl)cc12)C1CC1` [SB-734909] the “%Inh” value was 0%. In the case of `COc1ccc(-c2cc3c(C)nc(N)nc3n([C@H]3CC[C@H](OCCO)CC3)c2=O)cn1`, the “%Inh” value is reported as 0%. In the case of `Cc1ccc(-c2ccc3c(ccc4sc5c(c43)NC[C@@H](C)N=C5N(C)C)n2)cn1`, the “%Inh” value is reported as 0%. With `Nc1n[nH]c2nnc(-c3ccccc3)c(-c3ccccc3)c12` [GW554060] the “%Inh” value was 23%. `CCC(=O)c1c(-c2ccccc2)c2cc(Cl)ccc2c(=O)n1Cc1ccc(C(=O)O)cc1` was tested, and the “%Inh” value was 0%. `CCS(=O)(=O)c1ccc(OC)c(Nc2ncc(-c3ccc(F)cc3)o2)c1.Cl` [GW591947] was tested, and the “%Inh” value was 25%. In the case of `CCS(=O)c1ccc(-c2coc3ccc(-c4nnc(C)o4)cc23)cc1` (centres unmarked), the “%Inh” value is reported as 0%. For `O=C(NCc1cccs1)c1cc(C(=O)c2c(Cl)cccc2Cl)c[nH]1` [GW823670], the “%Inh” value was 0%. `COc1cccc(C2=C(N(C)c3ccccc3)C(=O)NC2=O)c1` [SB-334865] was tested, and the “%Inh” value was 15%. `OCCCNc1nccc(-c2c(-c3cccc(C(F)(F)F)c3)nn3cc(C(F)(F)F)ccc23)n1` [GW630813] was tested, and the “%Inh” value was 9%.

Reference: article PMC5540273 (PLoS ONE, 2017)
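Further: KINOMEscan kinase panel screen.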
